Data: PubChem BioAssay AID463173 (ICCB-Longwood Screening Facility, Harvard Medical School, 2010)
The whole screen tested about 52,000 compounds, of which about 4,300 (8.3%) were called active. The sample as a whole holds a higher share of actives than the screen did. Unmarked numbers belong to inactive results. No stated cut-off is given here; in the data, active means survival mostly below about 52% (no sharp cut-off); inactive means mostly above about 56%.

System: DeltatarO mutant
Assay: S. aureus survival, RN4220 and DeltatarO strains – OD600, teichoic acid synthesis inhibitors, primary screen (AID 463173)
Conditions: S. aureus RN4220 wild type/DeltatarO growth, OD600, 18 h, active compounds read low, screened at 18.75 µg/mL (by protocol)

Compound	survival
CCCCCC(=O)N1c2ccccc2C(C)(c2ccccc2)CC1(C)C (stereo not drawn)	-2% (active)
Cc1[nH]c2ccc(Br)cc2c1CCNC(=O)c1cc2ccccc2oc1=O	32% (active)
CCC(=O)N=c1sc2ccccc2n1-c1ccccc1	71%
CCCN(C(=O)c1cc2c(s1)-c1ccccc1SC2)c1ccccc1F	1% (active)
COc1ccc(CNC(=O)C2CCN(c3nnc(-n4c(C)ccc4C)s3)CC2)c(OC)c1	87%
CCC1=NN(C(=O)Cc2ccccc2)C(O)(c2ccccc2)C1 (stereo not drawn)	77%
COc1ccc(/C=C(\C#N)c2nc3ccccc3n2C)c(OC)c1	29% (active)
Cc1ccccc1CSCc1ccc(C(=O)NCCc2ccccc2)o1	83%
O=C(Nc1ccc(Cl)cc1-c1nc2ccccc2s1)c1ccco1	74%
COc1ccc(Cc2nnc(SCC(N)=O)o2)cc1	76%
COc1cccc(CNC(=O)CN2C(=O)CCn3nc(-c4cn(C)c5ccccc45)cc32)c1OC	76%
COc1ccc(-c2nc3c4cnn(-c5ccccc5F)c4ncn3n2)cc1	59%
CCc1ccccc1NC(=O)c1cc(S(=O)(=O)N2CCc3ccccc32)ccc1F	95%
COC(=O)c1cc2sc(C)cc2n1Cc1ccc(F)cc1Cl	76%
Cc1nn(CCC(=O)Nc2cccc(C#N)c2)c(C)c1S(=O)(=O)N1CCCCC1	88%
O=C(COc1ccccc1)Nc1nnc(S(=O)(=O)N2CCCC2)s1	39% (active)
CS(=O)(=O)N1CCc2cc(C(=O)N3CCN(c4cccc(Cl)c4)CC3)ccc21	49%
Cc1cccc(-n2ncc(C(=O)NCc3ccco3)c2C2CCN(C(=O)OC(C)(C)C)CC2)c1	81%
Cc1cc(C(=O)Nc2c(C)nn(Cc3ccc(F)cc3)c2C)no1	156%
CC(C)(C)c1ccc(C(=O)N(Cc2ccc(F)cc2)Cc2ccco2)cc1	55%
CCOCCCNC(=O)C1CCCN(c2ncnc3onc(C)c23)C1 (stereo not drawn)	68%
Cn1nc(-c2ccccc2F)c2cc(C(=O)NCCc3ccc(Cl)cc3)sc21	76%

Compound	survival
O=C(NC1CCCC1)c1ccc2c(=O)n(Cc3ccccc3)c(SCc3cccc(F)c3)nc2c1	72%
O=C(CSc1c2c(nc3ccc(Cl)cc13)CCCC2)N1CCN(c2cccc(Cl)c2)CC1	51% (active)
Cc1ccc(CN(C(=O)COc2ccc(C)c(C)c2)C2CCS(=O)(=O)C2)o1 (stereo not drawn)	92%
CC(C)n1c(=O)c2oc3ccccc3c2n(CC(=O)Nc2ccccc2Cl)c1=O	60%
N#Cc1ccccc1CSc1nnc(-c2ccccc2)o1	61%
Cc1ccc(N2CC(c3nnc(Cc4ccc(F)cc4)o3)CC2=O)cc1 (stereo not drawn)	24% (active)
COC(=O)c1ccc(NC(=O)CC2C(=O)N(c3cccc(OC)c3)C(=O)N2Cc2cccc(OC)c2)cc1 (stereo not drawn)	105%
CC(=O)OC(COc1ccccc1)Cn1cnc2cc(C)c(C)cc21 (stereo not drawn)	140%
Cc1cccc(NC(=O)Cn2c(=O)n(CCc3ccccc3)c(=O)c3sc4ccccc4c32)c1	105%
COc1cccc(NC(=O)CCNS(=O)(=O)c2ccc3c(c2)oc(=O)n3C)c1	90%
Cc1ccc(C)c(CN2C(=O)c3ccccc3Sc3ccc(C(=O)NCCCOC(C)C)cc32)c1	89%
COc1ccc(CCN2C(=O)CN(C3CCCCCC3)C(=O)C2c2ccc(OC(C)C)c(OC)c2)cc1OC (stereo not drawn)	89%
Cc1cccc(C(=O)Nc2ccc(C(=O)OCc3cc(=O)n4nc(CC(C)C)sc4n3)cc2)c1	99%
COc1ccc(CCCc2nnc(SCC(=O)Nc3cc(F)ccc3C)o2)cc1	64%
COc1ccc(OC)c(NC(=O)N2c3ccccc3Sc3ccccc32)c1	5% (active)
CCOC(=O)C1=C(CN2CCC(C(=O)OCC)CC2)NC(=O)NC1c1ccc(Cl)cc1 (stereo not drawn)	111%
COc1ccc(OC)c(CCNC(=O)c2cc3c(=O)n(C)c4ccccc4c3n2C)c1	43% (active)
COC(=O)c1ccc(C=Nc2ccc(O)c(-c3nc4ccccc4o3)c2)cc1	93%
CCCSCCCNC(=O)CN1C(=O)COc2ccc(S(=O)(=O)N3CCCC3)cc21	71%
COc1cccc(NC(=O)CSc2ncc3c(n2)-c2ccc(Cl)cc2N(C)S3(=O)=O)c1	37% (active)
COc1cc(NC(=O)c2cccc3c2C(=O)N(C2CCCCC2)C3)cc(OC)c1	90%
CCc1ccc(OC(=O)c2sc3ncn(Cc4cccc(F)c4)c(=O)c3c2C)cc1	115%

Compound	survival
Cc1ccc2oc(-c3ccc(Cl)c(NC(=O)c4ccc(-c5ccccc5[N+](=O)[O-])o4)c3)nc2c1	74%
CCOC(=O)c1c(S(=O)(=O)NCC(=O)NCc2ccccc2Cl)c(C)n(C)c1C	97%
Cc1cc(C)cc(NC(=O)CSc2cc(C)[nH]c(=O)n2)c1	90%
COc1ccc(C(=O)Nc2nnc(S(=O)(=O)N3CCCCCC3)s2)cc1OC	80%
O=C1CCc2cc(S(=O)(=O)NCc3ccc(Cl)cc3)cc3c2N1CC3	77%
O=C(OCCN1CCOCC1)c1ccccc1	88%
O=C(NC1CCCCC1)c1ccc(CSc2nc3cccnc3n2Cc2ccc(F)cc2)cc1	25% (active)
CCCc1cc(=O)n2[nH]c(NCc3c(F)cccc3Cl)nc2n1	86%
CCN(CC)CCCNC(=O)Cn1ncc2c3ccccc3n(Cc3ccccc3)c2c1=O	95%
CCOc1ccc(NC(=O)Cn2c3ncccc3c(=O)n2-c2ccc(CC)cc2)cc1	85%
Cc1ccc(CNc2nc(-c3ccco3)nn2C(=O)c2ccccc2[N+](=O)[O-])cc1	111%
Cc1cc(=O)n(CC(=O)NC(C)c2ccccc2)c2c1c(C)nn2C (stereo not drawn)	66%
O=C(Nc1cc(-c2nc3cc(Cl)ccc3o2)ccc1Cl)c1cc2ccccc2o1	82%
CC(=O)Nc1nonc1NC(C)=O	87%
CCc1ccccc1NC(=O)NCc1ccc2c(c1)CCN2C(=O)c1ccccc1	125%
CCC(=O)N1CCc2cc(CNS(=O)(=O)c3ccc(Br)s3)ccc21	47% (active)
COc1cc(C)c(S(=O)(=O)N2CCCC(C)C2)cc1C (stereo not drawn)	81%
Cc1ccc2oc(=O)c3cnn(CC(=O)Nc4cccc(C(F)(F)F)c4)c3c2c1	87%
O=C(CCNS(=O)(=O)c1ccc2c(c1)CCCC(=O)N2)NCc1ccc(Cl)cc1	96%
CCOC(=O)N1CCN(Cc2nc3cc(NC(=O)c4ccccc4Cl)ccc3n2C(C)C)CC1	70%
O=C(Nc1ccc(O)c(-c2nc3ccccc3o2)c1)c1sc2ccccc2c1Cl	105%
CCOC(=O)c1ccc(N2C(=O)c3[nH]nc(-c4ccccc4)c3C2c2ccc(CC)cc2)cc1 (stereo not drawn)	100%

Compound	survival
CCCC(=O)Nc1cccc(-c2nc3ncccc3o2)c1	66%
CCN(CC)c1ccc(NC(=O)CN2C(=O)c3cccnc3Sc3ccccc32)c(C)c1	-2% (active)
COc1ccc(C2c3c(-c4c(C)cc(C)cc4O)n[nH]c3C(=O)N2Cc2ccco2)cc1 (stereo not drawn)	0% (active)
CC(=O)c1ccc(NC(=O)CCCSc2nc(-c3ccco3)cc(C(F)(F)F)n2)cc1	98%
CCOc1ccccc1NC(=O)c1c(NC(=O)C(C)Oc2cccc(Cl)c2)sc2c1CCCCC2 (stereo not drawn)	64%
COc1cc(S(=O)(=O)N2CCN(C)CC2)c(C)cc1C	78%
CCOC(=O)c1c(S(=O)(=O)NCC(=O)N(C)Cc2ccccc2)c(C)n(C)c1C	89%
Cc1ccc2c(c1)c(=O)c1ccccc1n2CCCC(=O)Nc1c(F)cccc1F	53%
CCn1cc(C(=O)NCC(C)C)c(=O)c2cc(F)c(N3CCN(C(=O)c4ccco4)CC3)cc21	76%
CC1CCc2c(sc3nnn(Cc4ccccc4Cl)c(=O)c23)C1 (stereo not drawn)	13% (active)
CCOC(=O)c1ccc(NC(=O)c2cnn(-c3ccc(C)cc3C)c2C2CCN(C(=O)OC(C)(C)C)CC2)cc1	93%
CCNC(=O)C1CN(S(=O)(=O)c2ccccc2)CCN1S(=O)(=O)c1ccccc1 (stereo not drawn)	75%
Cc1ccc(/C=C/c2onc(C)c2S(=O)(=O)N2CCC(C(=O)NCc3ccc(OC(C)C)cc3)CC2)cc1	69%
CCN(c1ccccc1)S(=O)(=O)c1ccc(NC(=O)c2nc(S(C)(=O)=O)ncc2Cl)cc1	-1% (active)
Cc1ccc(/C=C/c2nc3ccccc3n2S(=O)(=O)c2cccc(Cl)c2)cc1	77%
COc1cc(OC)cc(-c2nc3nc(C)c(CCC(=O)Nc4ccc(Cl)cc4)c(C)n3n2)c1	65%
Cc1cccc(NC(=O)CSc2nnc(-c3cccs3)o2)c1	50%
Cn1c(=O)c2sccc2n2c(CCCC(=O)Nc3ccc(Oc4ccc(Cl)cc4)cc3)nnc12	24% (active)
Cc1ccc(NC(=O)c2c(NC(=O)c3ccc(F)cc3)sc3c2CCCC3)cc1C	67%
Cc1ccc(COc2ccc3oc(-c4ccccc4)c(C(=O)O)c3c2)cc1	34% (active)
CC(C)CC(=O)Nc1nnc2n1CCS2	99%
Cc1cccc(-n2c(SCC(=O)Nc3ccc(C)c(C)c3)nc3n[nH]c(C)c3c2=N)c1	87%
